Holding throughout (experiment): DAPPL (digital affinity profiling via proximity ligation, sequencing); 10 mM Tris-HCl pH 7.5, 50 mM NaCl, 1 mM DTT, 4% glycerol, room temperature, 30 min; GST-TFs on glutathione beads, 16-mer random dsDNA library, 0.1% formaldehyde crosslink after washing; high values mean tight binding
The target of one assay is T1, FLI1 (Homo sapiens, UniProt Q01543 1-452).
T1 sequence: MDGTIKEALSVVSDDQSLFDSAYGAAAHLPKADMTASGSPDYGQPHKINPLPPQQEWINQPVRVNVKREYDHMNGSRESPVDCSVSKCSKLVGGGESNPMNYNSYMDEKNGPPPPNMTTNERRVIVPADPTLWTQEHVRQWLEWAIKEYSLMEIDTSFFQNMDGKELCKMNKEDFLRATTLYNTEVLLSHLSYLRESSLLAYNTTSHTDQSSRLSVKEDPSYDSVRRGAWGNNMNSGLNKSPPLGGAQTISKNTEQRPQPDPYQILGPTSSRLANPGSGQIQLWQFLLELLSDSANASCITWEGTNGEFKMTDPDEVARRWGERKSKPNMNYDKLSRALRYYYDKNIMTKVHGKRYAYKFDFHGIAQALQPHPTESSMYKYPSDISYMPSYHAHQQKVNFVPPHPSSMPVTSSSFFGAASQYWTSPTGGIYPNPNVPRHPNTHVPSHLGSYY
The following applies: protein: recombinant; tags: N-terminal GST; dsDNA, one strand shown. In outline:
(§1)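 The binding signal reported is, for every hexamer, its read frequency for a factor over its read frequency for the tag-only sample. Reads came from pools of yeast-expressed, GST-fused human transcription factors on glutathione beads, barcoded with DNA and mixed with that sample, which were incubated with 200 nmole of a random double-stranded 16-mer DNA library in Tris/NaCl/DTT/glycerol buffer at room temperature for 30 min. After washing, the pools were crosslinked with 0.1% formaldehyde, proximity-ligated with BsaI/T4 ligase for 1 h at 37 °C, PCR-amplified and sequenced on an Illumina NextSeq500.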

The next assay addresses T2, ELK1 (Homo sapiens, UniProt P19419 1-428).
T2 sequence: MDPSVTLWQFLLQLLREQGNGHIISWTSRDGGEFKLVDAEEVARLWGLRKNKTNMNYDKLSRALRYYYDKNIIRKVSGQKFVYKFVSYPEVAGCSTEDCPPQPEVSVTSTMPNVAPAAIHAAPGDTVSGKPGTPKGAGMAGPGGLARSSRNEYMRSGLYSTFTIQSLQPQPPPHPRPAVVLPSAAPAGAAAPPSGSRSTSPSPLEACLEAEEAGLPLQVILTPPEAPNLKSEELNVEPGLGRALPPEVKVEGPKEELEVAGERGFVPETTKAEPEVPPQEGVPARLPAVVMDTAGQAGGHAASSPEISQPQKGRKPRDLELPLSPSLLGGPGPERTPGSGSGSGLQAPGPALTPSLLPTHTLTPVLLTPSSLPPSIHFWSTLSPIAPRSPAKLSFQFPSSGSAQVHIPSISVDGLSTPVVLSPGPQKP
The note with it: protein: recombinant; tags: N-terminal GST; dsDNA, one strand shown. In outline:
as §1

For another assay, the target named is T3, GABPA (Homo sapiens, UniProt Q06546 1-454).
T3 sequence: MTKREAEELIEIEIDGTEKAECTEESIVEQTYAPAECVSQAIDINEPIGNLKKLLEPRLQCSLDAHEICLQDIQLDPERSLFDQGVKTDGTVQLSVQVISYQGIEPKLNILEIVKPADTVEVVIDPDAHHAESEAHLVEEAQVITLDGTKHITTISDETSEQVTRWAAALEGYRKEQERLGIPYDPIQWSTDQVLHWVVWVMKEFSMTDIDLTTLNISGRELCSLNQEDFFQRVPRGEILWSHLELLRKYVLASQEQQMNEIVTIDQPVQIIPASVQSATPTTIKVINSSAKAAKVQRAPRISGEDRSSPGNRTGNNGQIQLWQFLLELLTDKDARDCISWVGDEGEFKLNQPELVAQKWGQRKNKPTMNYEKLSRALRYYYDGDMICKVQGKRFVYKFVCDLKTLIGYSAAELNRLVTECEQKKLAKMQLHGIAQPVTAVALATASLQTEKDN
The note with it: protein: recombinant; tags: N-terminal GST; dsDNA, one strand shown. The gist of the method: as §1

The target of a further assay is T4, ERG (Homo sapiens, UniProt P11308 1-479).
T4 sequence: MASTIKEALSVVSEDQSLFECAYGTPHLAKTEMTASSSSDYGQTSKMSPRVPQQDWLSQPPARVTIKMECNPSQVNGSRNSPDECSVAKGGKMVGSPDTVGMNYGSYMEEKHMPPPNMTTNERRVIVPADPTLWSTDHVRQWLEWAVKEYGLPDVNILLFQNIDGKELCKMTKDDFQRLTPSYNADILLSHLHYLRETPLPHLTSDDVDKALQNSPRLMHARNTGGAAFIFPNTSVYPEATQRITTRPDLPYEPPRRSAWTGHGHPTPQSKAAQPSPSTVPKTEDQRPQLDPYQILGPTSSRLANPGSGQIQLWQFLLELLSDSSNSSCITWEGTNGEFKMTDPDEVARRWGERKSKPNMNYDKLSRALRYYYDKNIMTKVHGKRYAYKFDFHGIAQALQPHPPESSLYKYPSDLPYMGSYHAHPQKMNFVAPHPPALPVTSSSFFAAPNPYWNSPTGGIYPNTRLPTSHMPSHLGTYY
The note with it: protein: recombinant; tags: N-terminal GST; dsDNA, one strand shown. The gist of the method: as §1

In a further assay the target is ELF1 (Homo sapiens, UniProt P32519 1-619). The note with it: protein: recombinant; tags: N-terminal GST; dsDNA, one strand shown. In outline: as §1
ELF1, sequence (P32519 whole entry): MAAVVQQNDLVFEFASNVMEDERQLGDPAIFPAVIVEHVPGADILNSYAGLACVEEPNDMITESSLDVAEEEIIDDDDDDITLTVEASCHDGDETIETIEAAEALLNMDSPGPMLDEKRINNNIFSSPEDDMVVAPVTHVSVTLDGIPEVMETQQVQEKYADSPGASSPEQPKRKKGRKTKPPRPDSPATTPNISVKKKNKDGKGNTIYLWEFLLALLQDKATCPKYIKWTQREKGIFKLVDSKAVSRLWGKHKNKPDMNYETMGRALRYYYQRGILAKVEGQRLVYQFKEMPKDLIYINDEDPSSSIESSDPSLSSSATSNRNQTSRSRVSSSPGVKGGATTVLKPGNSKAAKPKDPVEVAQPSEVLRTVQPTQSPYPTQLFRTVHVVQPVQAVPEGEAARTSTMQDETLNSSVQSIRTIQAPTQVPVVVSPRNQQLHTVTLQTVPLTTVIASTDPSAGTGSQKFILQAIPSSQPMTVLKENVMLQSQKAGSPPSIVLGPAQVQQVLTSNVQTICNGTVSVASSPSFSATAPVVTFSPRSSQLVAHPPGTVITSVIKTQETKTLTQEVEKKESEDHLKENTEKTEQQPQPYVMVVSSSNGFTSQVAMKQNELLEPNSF
For the next assay, the target named is T5, EHF (Homo sapiens, UniProt Q9NZC4 1-300).
T5 sequence: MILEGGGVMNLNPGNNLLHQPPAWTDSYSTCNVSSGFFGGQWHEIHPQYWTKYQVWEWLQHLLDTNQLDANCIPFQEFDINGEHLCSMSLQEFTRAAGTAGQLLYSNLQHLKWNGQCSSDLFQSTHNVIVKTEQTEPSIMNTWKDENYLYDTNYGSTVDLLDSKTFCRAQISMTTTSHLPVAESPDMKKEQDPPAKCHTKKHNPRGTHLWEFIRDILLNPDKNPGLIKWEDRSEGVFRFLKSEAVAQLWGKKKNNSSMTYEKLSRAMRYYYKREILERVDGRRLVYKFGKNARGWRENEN
The following applies: protein: recombinant; tags: N-terminal GST; dsDNA, one strand shown. In outline:
as §1

The next assay concerns the target SPI1 (Homo sapiens, UniProt P17947 1-270). The note with it: protein: recombinant; tags: N-terminal GST; dsDNA, one strand shown. In outline: as §1
In another assay the target is SPIB (Homo sapiens, UniProt Q01892 1-262). The note with it: protein: recombinant; tags: N-terminal GST; dsDNA, one strand shown. The gist of the method: as §1
SPIB, sequence (Q01892 whole entry): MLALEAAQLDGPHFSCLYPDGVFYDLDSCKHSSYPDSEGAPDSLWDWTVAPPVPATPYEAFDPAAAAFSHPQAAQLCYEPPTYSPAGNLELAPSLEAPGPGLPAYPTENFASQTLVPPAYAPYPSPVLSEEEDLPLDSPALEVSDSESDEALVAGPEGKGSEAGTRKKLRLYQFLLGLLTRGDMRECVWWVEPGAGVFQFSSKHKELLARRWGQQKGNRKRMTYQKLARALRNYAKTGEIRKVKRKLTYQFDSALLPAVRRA
For another assay, the target named is T6, ELK3 (Homo sapiens, UniProt P41970 1-407).
T6 sequence: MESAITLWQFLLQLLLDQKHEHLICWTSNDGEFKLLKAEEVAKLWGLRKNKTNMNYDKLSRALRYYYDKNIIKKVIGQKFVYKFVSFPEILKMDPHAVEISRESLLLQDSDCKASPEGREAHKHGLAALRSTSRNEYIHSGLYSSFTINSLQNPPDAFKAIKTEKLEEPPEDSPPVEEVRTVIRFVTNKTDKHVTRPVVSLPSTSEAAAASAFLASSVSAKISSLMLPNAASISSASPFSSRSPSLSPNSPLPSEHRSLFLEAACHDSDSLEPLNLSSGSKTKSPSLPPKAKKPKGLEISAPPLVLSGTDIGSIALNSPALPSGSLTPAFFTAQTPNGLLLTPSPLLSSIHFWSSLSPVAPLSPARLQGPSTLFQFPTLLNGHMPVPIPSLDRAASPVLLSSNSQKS
The following applies: protein: recombinant; tags: N-terminal GST; dsDNA, one strand shown. In outline:
as §1

Another assay addresses T7, FEV (Homo sapiens, UniProt Q99581 1-238).
T7 sequence: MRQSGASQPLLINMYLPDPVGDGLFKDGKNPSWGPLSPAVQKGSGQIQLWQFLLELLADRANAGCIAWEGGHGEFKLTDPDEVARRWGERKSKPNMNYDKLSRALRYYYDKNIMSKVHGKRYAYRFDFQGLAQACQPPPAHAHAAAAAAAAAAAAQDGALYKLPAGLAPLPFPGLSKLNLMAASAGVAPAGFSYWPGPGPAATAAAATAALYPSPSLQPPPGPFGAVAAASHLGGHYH
The note with it: protein: recombinant; tags: N-terminal GST; dsDNA, one strand shown. In outline: as §1

The target of the next assay is ETV5 (Homo sapiens, UniProt P41161 1-510). The note with it: protein: recombinant; tags: N-terminal GST; dsDNA, one strand shown. The gist of the method: as §1
ETV5, sequence (P41161 whole entry): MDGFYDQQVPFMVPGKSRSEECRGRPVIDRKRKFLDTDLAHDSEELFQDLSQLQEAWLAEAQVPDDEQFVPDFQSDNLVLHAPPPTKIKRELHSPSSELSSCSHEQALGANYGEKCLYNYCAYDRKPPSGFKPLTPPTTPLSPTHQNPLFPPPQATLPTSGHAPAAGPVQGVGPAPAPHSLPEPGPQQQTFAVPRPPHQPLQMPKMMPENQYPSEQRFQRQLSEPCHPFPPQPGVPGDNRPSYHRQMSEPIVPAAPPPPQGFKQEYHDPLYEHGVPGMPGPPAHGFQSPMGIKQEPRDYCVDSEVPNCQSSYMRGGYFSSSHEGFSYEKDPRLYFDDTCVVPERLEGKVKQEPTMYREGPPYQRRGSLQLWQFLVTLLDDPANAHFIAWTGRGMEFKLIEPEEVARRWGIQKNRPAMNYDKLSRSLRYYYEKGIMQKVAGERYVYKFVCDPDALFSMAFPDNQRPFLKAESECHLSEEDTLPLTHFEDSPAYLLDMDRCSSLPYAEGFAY
For a further assay, the target named is HSF1 (Homo sapiens, UniProt Q00613 1-529). The following applies: protein: recombinant; tags: N-terminal GST; chain copies: 3; dsDNA, one strand shown. In outline: as §1
HSF1, sequence (Q00613 whole entry): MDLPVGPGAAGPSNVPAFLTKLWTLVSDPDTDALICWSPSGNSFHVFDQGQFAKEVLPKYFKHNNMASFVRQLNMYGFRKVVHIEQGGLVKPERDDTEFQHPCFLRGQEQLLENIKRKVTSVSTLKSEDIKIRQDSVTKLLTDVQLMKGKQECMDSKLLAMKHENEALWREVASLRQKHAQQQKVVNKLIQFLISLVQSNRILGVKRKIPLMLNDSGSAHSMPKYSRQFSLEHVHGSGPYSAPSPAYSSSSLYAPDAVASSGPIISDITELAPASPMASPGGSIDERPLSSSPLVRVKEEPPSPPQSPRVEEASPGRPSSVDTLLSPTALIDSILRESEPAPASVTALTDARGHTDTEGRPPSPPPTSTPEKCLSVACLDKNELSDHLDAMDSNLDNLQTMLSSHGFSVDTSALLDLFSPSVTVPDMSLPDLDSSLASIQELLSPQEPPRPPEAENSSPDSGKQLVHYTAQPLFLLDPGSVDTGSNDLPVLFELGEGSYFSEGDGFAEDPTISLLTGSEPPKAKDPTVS
A further assay deals with T8, SPIC (Homo sapiens, UniProt Q8N5J4 1-248).
T8 sequence: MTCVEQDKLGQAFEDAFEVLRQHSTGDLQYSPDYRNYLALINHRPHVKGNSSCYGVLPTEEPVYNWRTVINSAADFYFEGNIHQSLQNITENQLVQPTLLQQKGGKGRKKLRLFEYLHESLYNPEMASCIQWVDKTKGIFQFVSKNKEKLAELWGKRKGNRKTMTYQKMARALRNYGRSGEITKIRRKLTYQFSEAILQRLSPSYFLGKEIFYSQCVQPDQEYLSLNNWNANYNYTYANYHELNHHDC
The following applies: protein: recombinant; tags: N-terminal GST; dsDNA, one strand shown. The gist of the method:
as §1

For a further assay, the target named is ELF4 (Homo sapiens, UniProt Q99607 1-663). The note with it: protein: recombinant; tags: N-terminal GST; dsDNA, one strand shown. In outline: as §1
ELF4, sequence (Q99607 whole entry): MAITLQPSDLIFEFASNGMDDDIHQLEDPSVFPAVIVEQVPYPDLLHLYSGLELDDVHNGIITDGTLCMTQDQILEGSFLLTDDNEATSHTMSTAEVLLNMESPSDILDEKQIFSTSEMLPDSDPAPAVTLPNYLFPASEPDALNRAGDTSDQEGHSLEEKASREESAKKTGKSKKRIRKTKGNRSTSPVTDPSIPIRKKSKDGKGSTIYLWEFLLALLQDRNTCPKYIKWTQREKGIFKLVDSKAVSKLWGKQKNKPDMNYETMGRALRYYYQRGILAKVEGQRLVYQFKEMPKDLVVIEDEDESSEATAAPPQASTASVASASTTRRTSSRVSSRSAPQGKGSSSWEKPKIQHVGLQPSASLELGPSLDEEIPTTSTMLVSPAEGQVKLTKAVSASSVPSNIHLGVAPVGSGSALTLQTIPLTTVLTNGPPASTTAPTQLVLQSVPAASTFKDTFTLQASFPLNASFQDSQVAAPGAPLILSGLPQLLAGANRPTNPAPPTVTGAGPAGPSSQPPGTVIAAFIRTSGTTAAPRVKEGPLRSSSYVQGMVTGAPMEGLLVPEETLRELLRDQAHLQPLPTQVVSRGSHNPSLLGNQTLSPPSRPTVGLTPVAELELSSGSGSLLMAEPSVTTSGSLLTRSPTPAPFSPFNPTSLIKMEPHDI
In another assay the target is T9, ELK4 (Homo sapiens, UniProt P28324-2 1-405).
T9 sequence: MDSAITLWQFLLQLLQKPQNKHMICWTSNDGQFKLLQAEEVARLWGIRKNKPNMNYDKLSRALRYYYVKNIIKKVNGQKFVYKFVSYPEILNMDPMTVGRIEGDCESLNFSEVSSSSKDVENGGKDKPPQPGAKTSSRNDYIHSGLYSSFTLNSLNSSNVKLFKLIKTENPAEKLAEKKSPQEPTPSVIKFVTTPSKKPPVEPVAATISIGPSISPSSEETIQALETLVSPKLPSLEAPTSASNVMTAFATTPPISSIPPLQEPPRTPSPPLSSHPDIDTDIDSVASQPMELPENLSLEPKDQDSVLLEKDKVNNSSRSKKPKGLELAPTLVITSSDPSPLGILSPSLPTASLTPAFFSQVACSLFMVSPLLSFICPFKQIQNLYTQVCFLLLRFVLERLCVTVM
The note with it: protein: recombinant; tags: N-terminal GST; dsDNA, one strand shown. The gist of the method: as §1

In another assay the target is T10, ETV2 (Homo sapiens, UniProt O00321 1-342).
T10 sequence: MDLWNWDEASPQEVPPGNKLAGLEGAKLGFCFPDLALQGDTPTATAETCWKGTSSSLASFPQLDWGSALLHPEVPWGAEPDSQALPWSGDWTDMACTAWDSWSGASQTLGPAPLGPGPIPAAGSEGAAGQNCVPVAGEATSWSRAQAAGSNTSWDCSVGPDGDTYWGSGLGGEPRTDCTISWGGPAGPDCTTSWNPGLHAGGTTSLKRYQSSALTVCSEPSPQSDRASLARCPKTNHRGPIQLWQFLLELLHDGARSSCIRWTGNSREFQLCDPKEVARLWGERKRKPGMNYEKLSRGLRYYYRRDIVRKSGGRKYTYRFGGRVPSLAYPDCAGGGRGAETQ
The following applies: protein: recombinant; tags: N-terminal GST; dsDNA, one strand shown. The gist of the method: as §1

For a further assay, the target named is T11, ELF3 (Homo sapiens, UniProt P78545 1-371).
T11 sequence: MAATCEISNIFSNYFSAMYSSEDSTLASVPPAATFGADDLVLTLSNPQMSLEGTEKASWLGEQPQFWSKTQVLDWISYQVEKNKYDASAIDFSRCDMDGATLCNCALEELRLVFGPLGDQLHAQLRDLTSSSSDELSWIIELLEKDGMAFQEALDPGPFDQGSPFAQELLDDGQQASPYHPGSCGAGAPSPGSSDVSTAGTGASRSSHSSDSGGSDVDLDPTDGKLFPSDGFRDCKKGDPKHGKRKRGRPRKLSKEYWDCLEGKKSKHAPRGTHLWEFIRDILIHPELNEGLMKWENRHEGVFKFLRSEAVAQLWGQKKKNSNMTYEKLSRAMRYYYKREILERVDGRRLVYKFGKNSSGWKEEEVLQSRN
The following applies: protein: recombinant; tags: N-terminal GST; dsDNA, one strand shown. The gist of the method: as §1

For another assay, the target named is CRX (Homo sapiens, UniProt O43186 1-299). The note with it: protein: recombinant; tags: N-terminal GST; dsDNA, one strand shown. In outline: as §1
CRX, sequence (O43186 whole entry): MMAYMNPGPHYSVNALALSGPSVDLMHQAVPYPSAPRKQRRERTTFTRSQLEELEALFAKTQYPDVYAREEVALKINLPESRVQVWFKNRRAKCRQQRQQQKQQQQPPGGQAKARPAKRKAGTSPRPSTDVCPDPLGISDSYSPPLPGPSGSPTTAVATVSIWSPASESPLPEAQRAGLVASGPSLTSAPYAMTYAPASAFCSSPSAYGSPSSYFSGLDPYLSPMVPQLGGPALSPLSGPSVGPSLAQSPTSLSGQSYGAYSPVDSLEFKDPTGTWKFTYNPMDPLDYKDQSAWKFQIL
For a further assay, the target named is ETV1 (Homo sapiens, UniProt P50549 1-477). The following applies: protein: recombinant; tags: N-terminal GST; dsDNA, one strand shown. In outline: as §1
ETV1, sequence (P50549 whole entry): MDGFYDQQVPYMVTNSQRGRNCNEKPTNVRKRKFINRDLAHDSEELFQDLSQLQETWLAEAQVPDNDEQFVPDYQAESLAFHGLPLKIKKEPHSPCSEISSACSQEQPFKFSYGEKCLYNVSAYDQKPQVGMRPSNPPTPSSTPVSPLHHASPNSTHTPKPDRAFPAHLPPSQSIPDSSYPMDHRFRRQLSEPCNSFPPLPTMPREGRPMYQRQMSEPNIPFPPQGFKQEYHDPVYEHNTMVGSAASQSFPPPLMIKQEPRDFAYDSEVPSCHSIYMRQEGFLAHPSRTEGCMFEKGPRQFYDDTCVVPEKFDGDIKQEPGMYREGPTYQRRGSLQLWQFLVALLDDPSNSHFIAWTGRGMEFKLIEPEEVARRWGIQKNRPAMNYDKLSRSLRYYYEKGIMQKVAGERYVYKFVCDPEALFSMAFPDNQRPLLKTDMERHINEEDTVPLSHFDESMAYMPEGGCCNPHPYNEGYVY

Drawing on paper PMC7862700, “An all-to-all approach to the identification of sequence-specific readers for epigenetic DNA modifications on cytosine”, this text covers binding signal for one sequence.

Turning to ACTTAA, the binding signal was 1.17 fold enrichment (6-mer frequency, TF over GST control) in the assay with FLI1; 1.23 fold enrichment (6-mer frequency, TF over GST control) with ELK1; 1.22 fold enrichment (6-mer frequency, TF over GST control) with GABPA; 1.11 fold enrichment (6-mer frequency, TF over GST control) in the assay with ERG; 1.18 fold enrichment (6-mer frequency, TF over GST control) with ELF1; 1.31 fold enrichment (6-mer frequency, TF over GST control) with EHF. The binding signal was 1.24 fold enrichment (6-mer frequency, TF over GST control) in the assay with SPI1; 1.18 fold enrichment (6-mer frequency, TF over GST control) in the assay with SPIB; 1.24 fold enrichment (6-mer frequency, TF over GST control) with ELK3; 1.15 fold enrichment (6-mer frequency, TF over GST control) in the assay with FEV; 1.2 fold enrichment (6-mer frequency, TF over GST control) in the assay with ETV5; 1.67 fold enrichment (6-mer frequency, TF over GST control) in the assay with HSF1. Besides, the binding signal was 1.25 fold enrichment (6-mer frequency, TF over GST control) with SPIC; 1.19 fold enrichment (6-mer frequency, TF over GST control) with ELF4; 1.14 fold enrichment (6-mer frequency, TF over GST control) with ELK4; 1.16 fold enrichment (6-mer frequency, TF over GST control) in the assay with ETV2; 1.15 fold enrichment (6-mer frequency, TF over GST control) with ELF3; 2.66 fold enrichment (6-mer frequency, TF over GST control) in the assay with CRX. In addition, the binding signal in the assay with ETV1 was 1.25 fold enrichment (6-mer frequency, TF over GST control).
